Most compounds without a hit are left out; they make up all but 2.6% or so of the library.
Cruzain inh noDet – inhibitors of Trypanosoma cruzi cruzain without detergent | P25779 | purified cruzain, Z-FR-AMC fluorescence, no detergent | Potency, µM, for the others: max response, negative = inhibition, hits mostly inhibitors | 2.3% of 200,000 active;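 note: plate controls were enzyme without inhibitor for no effect and buffer without enzyme for full effect; nearly all actives have a fitted effect of over 40% in size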
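Detergent-free condition (0.00005% Triton X-100) in acetate buffer pH 5.5 with DTT. 1.5 nM enzyme and compound were pre-mixed 15 min, then 2 uM Z-FR-AMC substrate added; reaction progress from fluorescence change between first and third reads (60 s).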
Cruzain inh Det – blocks cruzain activity in presence of Triton detergent; P25779; purified cruzain, Z-FR-AMC fluorescence, 0.01% Triton; Potency, µM, for inactives: max response, negative = inhibition, actives largely listed as inhibitors; 0.43% of 200,000 active;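 note: plate controls were neutral wells for no effect and buffer without enzyme for full effect; nearly all actives have a fitted effect of over 40% in size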
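Read-out: AMC fluorescence (360 nm excitation, 450 nm emission), four reads over 2 min, first-to-third difference used. Conditions: cruzain 1.5 nM, Z-FR-AMC 2 uM, pH 5.5 acetate, 5 mM DTT, 0.01% Triton X-100.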
Papain inh – counter-screen for cruzain inhibitors: papain inhibition; shares compounds with Cruzain inh Det; purified papain, Z-FR-AMC fluorescence cleavage; Potency, µM, for inactives: max response, negative = inhibition, actives largely listed as inhibitors; 41% of 410 active;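 note: 0% = no-compound wells and -100% = no-enzyme wells; nearly all actives have a fitted effect of over 35% in size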
Target sequence (P00784 whole entry, looked up): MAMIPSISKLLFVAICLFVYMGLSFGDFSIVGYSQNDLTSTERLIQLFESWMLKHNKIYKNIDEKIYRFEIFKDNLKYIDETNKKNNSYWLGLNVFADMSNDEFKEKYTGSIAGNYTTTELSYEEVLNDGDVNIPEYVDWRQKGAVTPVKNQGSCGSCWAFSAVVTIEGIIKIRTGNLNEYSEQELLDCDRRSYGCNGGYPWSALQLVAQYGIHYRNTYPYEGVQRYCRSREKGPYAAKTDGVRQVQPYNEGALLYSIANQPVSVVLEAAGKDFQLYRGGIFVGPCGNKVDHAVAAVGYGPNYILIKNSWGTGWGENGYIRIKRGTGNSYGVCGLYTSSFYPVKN
* marks the source's active call; other numbers are inactive results. Calls come from the whole dose curve; as a rule, active = well fitted curve in the direction sought with a large enough effect; inconclusive = small, poorly fitted or top-dose-only effect, or another doubt; inactive = no such curve, though single readings can be large; an effect the other way counts as inactive or inconclusive. Potency is the fitted concentration of half-maximal effect.

How did CCCC(=O)Nc1ccc(Nc2ccccc2)cc1 do in these assays?
Cruzain inh noDet: 13%; Cruzain inh Det: -4%

How did C=C(C)Cn1c(CCCNC(=O)CC)nc2ccccc21 do in these assays?
Cruzain inh noDet: 6%; Cruzain inh Det: 0%

What do the screens show for `CCOC(=O)c1cc2c(=O)n3ccccc3nc2n(CCOC)c1=NC(=O)c1c(-c2ccccc2Cl)noc1C`?
Cruzain inh noDet: 0%; Cruzain inh Det: -1%

What do the screens show for `O=C(COC(=O)CNS(=O)(=O)c1ccc(F)c(F)c1F)Nc1ccc(OC(F)F)cc1`?
Cruzain inh noDet: inconclusive; Cruzain inh Det: 22µM*; Papain inh: -6%

Results for CCOc1ccc(CCNCc2c(C(=O)O)n(Cc3ccc(C)cc3)c3cc(OC)ccc23)cc1 ?
Cruzain inh noDet: 12%; Cruzain inh Det: -11%

Results for CCn1cnc2c(Nc3cc(F)cc(F)c3)nc(C#N)nc21 ?
Papain inh: 0.3µM*

What do the screens show for `COc1ccc(NC(=O)c2cc(-c3ccccc3OC)on2)cc1`?
Cruzain inh noDet: -10%; Cruzain inh Det: -6%

How did CCOC(=O)c1c(Nc2ccc(C)cc2)nnc(-c2ccccc2)c1-c1ccccc1 do in these assays?
Cruzain inh noDet: -27%; Cruzain inh Det: -8%

What do the screens show for `CCNc1nc(C#N)nc(Nc2ccccc2)n1`?
Papain inh: 5.6µM*

Results for CCOC(=O)c1[nH]c2ccc(OC)cc2c1NC(=O)c1nonc1C ?
Cruzain inh noDet: 4%; Cruzain inh Det: 6%

What do the screens show for `CCOc1ccc(NC(=O)Cn2cc(S(=O)(=O)NC)c(S(=O)(=O)NC)c2)cc1`?
Cruzain inh noDet: 16%; Cruzain inh Det: -2%

Results for O=S(=O)(c1ccc(Cl)cc1)c1nc(-c2ccccc2Br)oc1NCc1ccccc1 ?
Cruzain inh noDet: inconclusive; Cruzain inh Det: -7%

How did COc1ccc(NC(=O)C2COc3ccccc3C2)cc1Cl (stereo not given) do in these assays?
Cruzain inh noDet: -7%; Cruzain inh Det: -4%

How did O=C(Nc1ccc(O)c(-c2nc3ccccc3o2)c1)C1(c2ccc([N+](=O)[O-])cc2)CCCC1 do in these assays?
Cruzain inh noDet: 4µM*; Cruzain inh Det: -3%; Papain inh: 13%

What do the screens show for `Cc1ccc(CSCCC(=O)NCc2ccc(F)cc2Cl)cc1`?
Cruzain inh noDet: -12%; Cruzain inh Det: -1%

How did CCCC(=O)Nc1nc(C)c(-c2csc(Nc3ccccc3OC)n2)s1 do in these assays?
Cruzain inh noDet: -23%; Cruzain inh Det: -2%

What do the screens show for `Cc1cc(Nc2sc(C(=O)c3ccc(F)cc3)c(N)c2C(=O)Nc2ccc(F)cc2)ccc1Cl`?
Cruzain inh noDet: inconclusive; Cruzain inh Det: -6%

What do the screens show for `CCC(c1nnnn1Cc1ccccc1)N(Cc1ccccc1)Cc1cc2cc(C)ccc2[nH]c1=O` (stereo not given)?
Papain inh: -6%

Results for O=C(CNC(=O)C1CCCCC1)OC(C(=O)c1ccccc1)c1ccccc1 (stereo not given) ?
Papain inh: 3%

What do the screens show for `Cc1ccc(C)c(CN2C(=O)c3ccccc3Sc3ccc(C(=O)NCc4ccc5c(c4)OCO5)cc32)c1`?
Cruzain inh noDet: 20µM*; Cruzain inh Det: -1%; Papain inh: 8%

Results for CCc1cnc2c(c1SCC(=O)Nc1cc(Cl)ccc1OC)c(=O)n(C)c(=O)n2C ?
Cruzain inh noDet: 0%; Cruzain inh Det: 1%

How did CN1C(=O)C(/C(N)=N/NC(=O)c2ccccc2)C2CC1(C)Oc1ccccc12 (stereo not given) do in these assays?
Cruzain inh noDet: -2%; Cruzain inh Det: -2%

How did COc1cc(/C=C/C(=O)c2ccc(NS(=O)(=O)c3ccc(C)cc3)cc2)cc(OC)c1O do in these assays?
Cruzain inh noDet: inconclusive; Cruzain inh Det: -6%

Results for CCCCNC(=O)c1ccc2c(c1)ncn2-c1cc(OC)ccc1OC ?
Cruzain inh noDet: 26%; Cruzain inh Det: -1%

How did Cc1noc(C)c1C(=O)OCC(=O)NC(c1ccccc1)c1ccccc1 do in these assays?
Cruzain inh noDet: -5%; Cruzain inh Det: 1%

Results for CCN(Cc1ccc(OC)cc1)c1ccc(-c2nc(-c3ccncc3)no2)cc1[N+](=O)[O-] ?
Cruzain inh noDet: -3%; Cruzain inh Det: -13%

What do the screens show for `CC1(C)N=C(N)N=C(N)N1c1cccc(OCc2cccc(N)c2)c1`?
Cruzain inh noDet: -6%; Cruzain inh Det: 4%

What do the screens show for `COc1ccc(-c2ccc(-c3nnc(-c4cc(OC)ccc4OC)o3)cc2)cc1`?
Cruzain inh noDet: 25µM*; Cruzain inh Det: inconclusive; Papain inh: 11µM*

How did O=C(COC(=O)CCc1nc2ccccc2s1)Nc1ncc(Cl)cc1Cl do in these assays?
Cruzain inh noDet: -8%; Cruzain inh Det: -6%

How did Cc1cccc(NC(=O)CN2C(=O)COc3ccc(S(=O)(=O)Nc4ccccc4)cc32)c1C do in these assays?
Cruzain inh noDet: inconclusive; Cruzain inh Det: 3%

What do the screens show for `O=C(NC1CCCC1)c1cc2c(ccc3ccccc32)o1`?
Cruzain inh noDet: -4%; Cruzain inh Det: -15%

How did Cc1ccc(-c2nc3ncccc3o2)cc1NC(=O)COc1ccc(C(C)C)cc1 do in these assays?
Cruzain inh noDet: inconclusive; Cruzain inh Det: -4%

How did Cc1ccc(NC(=O)COC(=O)Cn2nc(C)c([N+](=O)[O-])c2C)c([N+](=O)[O-])c1 do in these assays?
Cruzain inh noDet: 6%; Cruzain inh Det: -2%

How did CC(C)(C)C(=O)NCCc1csc2nc(-c3ccc(F)cc3)nn12 do in these assays?
Cruzain inh noDet: -10%; Cruzain inh Det: 3%

Results for CNC(=O)c1ccc2nc(-c3cccc(C)c3)c(-c3cccc(C)c3)nc2c1 ?
Papain inh: -13%

Results for O=C(OCc1cccc2ccccc12)C1CC(=O)N(c2ccccc2)C1 (stereo not given) ?
Cruzain inh noDet: -1%; Cruzain inh Det: -2%

What do the screens show for `O=C(NCCc1nc2ccccc2n1CCCOc1ccc(Cl)cc1)C1CCCCC1`?
Cruzain inh noDet: 16%; Cruzain inh Det: 2µM*; Papain inh: 28µM*

What do the screens show for `COc1ccc(COc2cc(-c3cccc(OC)c3)nc3ccc(NC(=O)c4cccnc4)cc23)cc1`?
Cruzain inh noDet: 12%; Cruzain inh Det: 0%

What do the screens show for `CC1=C(/C=C/C(C)=C/C=C/C(C)=C/C=C/C=C(C)/C=C/C=C(C)/C=C/C2=C(C)C(=O)C(O)CC2(C)C)C(C)(C)CC(O)C1=O` (stereo not given)?
Cruzain inh noDet: 5%; Cruzain inh Det: 2%

Results for CCCCOC(=O)/C(C#N)=C/c1ccc(-c2ccc(Br)cc2)o1 ?
Cruzain inh noDet: 0%; Cruzain inh Det: -3%

What do the screens show for `Cc1cccc(Nc2nnc(SCC(=O)NC3CCCc4ccccc43)s2)c1` (stereo not given)?
Cruzain inh noDet: -5%; Cruzain inh Det: -9%

Screening data (PubChem BioAssay)
